Results reported in PubChem BioAssay AID1619 (SRMLSC, 2009).
Out of some 220,000 compounds screened, about 830 (0.38%) were called active. A selection follows. Results with a measured potency or affinity are listed apart. Unmarked numbers belong to inactive results.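 Rule for the calls: active = compound inhibiting the enzyme by more than half at any dose during confirmatory dose-response retesting; inconclusive = strong single-dose inhibitors picked by rank but not retested; inactive = the rest.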

What follows are compounds tested against Leucine aminopeptidase (Plasmodium falciparum (isolate 3D7)) (UniProt Q8IL11) (assay: P. falciparum M17LAP inhibitors, primary screen, biochemical, fluorogenic H-Leu-NHMec substrate, 1536-well (AID 1619;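 note: plate controls were full reaction with DMSO carrier for no effect and no enzyme background for full effect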)). Conditions: recombinant M17LAP, H-Leu-NHMec fluorogenic kinetic assay; at 30 µM; stronger effect = higher value.
Sequence of Leucine aminopeptidase (Plasmodium falciparum (isolate 3D7)) (Q8IL11 whole entry, looked up): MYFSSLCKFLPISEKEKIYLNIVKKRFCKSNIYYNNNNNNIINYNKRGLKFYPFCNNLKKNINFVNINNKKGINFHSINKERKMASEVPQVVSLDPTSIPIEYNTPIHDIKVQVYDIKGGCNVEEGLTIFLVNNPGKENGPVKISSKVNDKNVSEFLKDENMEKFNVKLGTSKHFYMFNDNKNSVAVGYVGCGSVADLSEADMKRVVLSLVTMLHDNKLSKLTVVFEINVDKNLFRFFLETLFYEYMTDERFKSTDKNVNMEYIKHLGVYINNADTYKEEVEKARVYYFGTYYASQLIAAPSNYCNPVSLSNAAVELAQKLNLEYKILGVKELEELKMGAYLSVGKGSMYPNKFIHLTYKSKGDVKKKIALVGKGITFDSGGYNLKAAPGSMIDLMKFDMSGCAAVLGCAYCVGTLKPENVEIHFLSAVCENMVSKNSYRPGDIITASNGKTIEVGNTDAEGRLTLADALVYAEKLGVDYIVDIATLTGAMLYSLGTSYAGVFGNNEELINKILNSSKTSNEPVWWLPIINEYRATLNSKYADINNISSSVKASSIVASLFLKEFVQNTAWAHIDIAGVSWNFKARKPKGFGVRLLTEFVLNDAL
With `CN1CCC(Oc2ccccc2Sc2ccccc2)CC1` the inhibition was 2.7%.
With `Cc1ccc(S(=O)(=O)Nc2ccccc2C(=O)Nc2ccc(S(=O)(=O)Nc3nccc(C)n3)cc2)cc1` the inhibition was -17.2%.
With `Cc1nnc(SCC(=O)Nc2ccc3c(c2)OCO3)[nH]c1=O` the inhibition was 6.76%.
Compound `Cc1nnc(SCC(=O)Nc2ccccc2)[nH]c1=O` has an inhibition of 41.7%.
`Cc1cccc(C)c1NC(=O)CSc1nnc(C)c(=O)[nH]1` gave an inhibition of 15.2%.
For `CC(=O)Nc1ccc(NC(=O)CSc2nnc(C)c(=O)[nH]2)cc1`, the inhibition was 5.47%.
`O=c1c2ccccc2nnn1Cc1ccc2ccccc2c1` showed an inhibition of -5.34%.
Work on `COc1ccc(-n2c(SC(CN3CCCCC3)CN3CCCC3=O)nc3ccccc3c2=O)cc1` (centres undefined) yielded an inhibition of 0.58%.
For `CCOC(=O)C1=C(O)/C(=C/c2ccc(OCC(=O)O)c(OC)c2)SC1=Nc1ccc(OCC)cc1`, the inhibition was 38.5%.
In the case of `CCOc1cc(C=C2C(=O)c3ccccc3C2=O)ccc1OCC(=O)Nc1ccc(C)cc1`, the inhibition is reported as 6.24%.
With `CCOC(=O)C1=C(O)/C(=C/c2ccc(OCC(=O)O)c(OC)c2)SC1=Nc1ccc(OC)cc1` the inhibition was 41.7%.
`CCOC(=O)C1=C(O)/C(=C/c2ccc(OCC(=O)O)c(OCC)c2)SC1=Nc1ccccc1` showed an inhibition of 43.5%.
`Cc1ccc(C(=O)Nc2nc3ccc(S(C)(=O)=O)cc3s2)o1` was tested, and the inhibition was 48.6%.
For `CCOc1cc(S(=O)(=O)NC2CCCCCC2)ccc1F`, the inhibition was 4.34%.
Compound `CCc1ccc(Nc2nnc(SCC(=O)N(C)C3CCS(=O)(=O)C3)s2)cc1` (centres undefined) has an inhibition of 6.41%.
Work on `Cc1cccc(Nc2nnc(SCC(=O)N(C)C3CCS(=O)(=O)C3)s2)c1C` (centres undefined) yielded an inhibition of 35%.
`Cc1ccc(Nc2nnc(SCC(=O)c3ccc(Br)s3)s2)c(C)c1` gave an inhibition of 27.2%.
Compound `O=C1CCCCC1Sc1nnc(Nc2ccccc2)s1` (centres undefined) has an inhibition of 16.7%.
In the case of `Cc1ccc(Nc2nnc(SCC(=O)NC3CCS(=O)(=O)C3)s2)c(C)c1` (centres undefined), the inhibition is reported as 9.77%.
With `Cc1cccc(Nc2nnc(SCC3CCCCO3)s2)c1C` (centres undefined) the inhibition was 13.4%.
For `Cc1nc(CSc2nnc(Nc3cccc(C)c3C)s2)cs1`, the inhibition was 22.7%.
`Cc1cccc(Nc2nc3ccccc3s2)c1C` was tested, and the inhibition was 0.94%.
Work on `CCSc1ccc2cc(OC)ccc2[n+]1CC` yielded an inhibition of 2.2%.
Compound `Cc1ccc(NC(=O)CNCc2ccccc2)cc1Br` has an inhibition of 1.6%.
In the case of `CCC(C)(C)n1nnnc1CN1CCN(C(c2ccccc2)c2ccccc2)CC1`, the inhibition is reported as 7.37%.
`O=C1CSC2(CCCCC2)N1CCO` gave an inhibition of 15.1%.
With `O=S1(=O)CCC(NC(=S)NC2CCS(=O)(=O)C2)C1` (centres undefined) the inhibition was 1.24%.
Compound `CCOCCCNC(=S)N1C2CCC1CC(NC(=O)NC13CC4CC(CC(C4)C1)C3)C2` (centres undefined) has an inhibition of 2.02%.
`C=CC(=O)N=c1sc2ccccc2n1-c1ccccc1` showed an inhibition of -2.28%.
In the case of `c1ccc(-c2ccccc2OCCCN2CCCCCC2)cc1`, the inhibition is reported as -1.36%.
`Cc1cccc(NS(=O)(=O)c2cnc[nH]2)c1` was tested, and the inhibition was -0.29%.
`CCCCN=C(C)C1=C(O)CSC1=O` gave an inhibition of 12.4%.
`CC(C)c1ccc(Nc2nnc(SC3CCOC3=O)s2)cc1` (centres undefined) gave an inhibition of 32.8%.
In the case of `Cc1ccc(Nc2nnc(SCC3CCCCO3)s2)cc1` (centres undefined), the inhibition is reported as 13.8%.
With `Cc1cc(C)n(-c2ccc(C(=O)Nc3nnc(C4CC4)s3)cc2)n1` the inhibition was 4.37%.
`COc1ccc(OC)c(NC(=O)c2ccc(CSc3nnc(C)s3)cc2)c1` was tested, and the inhibition was -1.27%.
Compound `N/C(=N\OC(=O)COc1ccc(Br)cc1Cl)c1ccccn1` has an inhibition of -6.93%.
In the case of `O=C1C(C2=NC(c3ccccn3)C3C(=O)N(c4ccccc4)C(=O)C23)=C(O)c2ccccc21` (centres undefined), the inhibition is reported as -11%.
With `O=C1C(C2=NC(c3ccccn3)C3C(=O)N(c4ccc(Cl)cc4Cl)C(=O)C23)=C(O)c2ccccc21` (centres undefined) the inhibition was 3.81%.
`O=C1C(C2=NC(c3ccccn3)C3C(=O)N(c4ccc(OC(F)(F)F)cc4)C(=O)C23)=C(O)c2ccccc21` (centres undefined) gave an inhibition of -6.84%.
In the case of `O=C(C1=NN(c2ccccc2)C2C(=O)N(c3ccc(Cl)cc3)C(=O)C12)c1ccccc1` (centres undefined), the inhibition is reported as 4.99%.
With `O=C(NNC(=O)c1cccc2ccccc12)c1ccc(-c2ccccc2)cc1` the inhibition was -1.51%.
In the case of `CCCCOC(=O)c1ccc(NC(=O)C(=O)NCCN(C)C)cc1`, the inhibition is reported as 4.81%.
Compound `Cn1cnc([N+](=O)[O-])c1Oc1cccc(O)c1` has an inhibition of -5.34%.
`Cc1cc(NS(=O)(=O)c2ccc(NC(=O)Nc3ccccc3)cc2)no1` gave an inhibition of 53.6%.
`O=C(CSc1ccccc1)Nc1ccc(S(=O)(=O)Nc2ncccn2)cc1` showed an inhibition of 4.72%.
`Cc1noc(NS(=O)(=O)c2ccc(NC(=O)CSc3ncccn3)cc2)c1C` gave an inhibition of -8.95%.
For `Cc1cc(C)nc(NC(=O)CSc2nc3ccccc3s2)n1`, the inhibition was -0.55%.
In the case of `Cc1cc(C)nc(SCC(=O)Nc2ccc(S(=O)(=O)Nc3ncccn3)cc2)n1`, the inhibition is reported as 0.08%.
